From PubChem BioAssay AID651692 (Broad Institute, 2012) come the findings set out here.

Potency and affinity values are given separately. A number with no mark means an inactive call.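 How the source made its calls: active means fitted half-maximal concentration for loss of cell signal no higher than twice the top valid tested concentration; inconclusive means flat curve at 30 to 70% inhibition, or poor fit; inactive means flat within 30%, signal rise, or potency above limit.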

This experiment in a line: MDA-MB-231 cell growth inhibition, dose response, cytotoxicity control for RAD54 inhibitor project, CellTiter-Glo luminescence, cherry-pick (AID 651692).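 Further: 0% = median of sample compound wells and -100% = staurosporine control wells; more negative values mean stronger loss of viable cell signal.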 The settings on record: MDA-MB-231 viability, 24 h; series mostly up to 26 µM; activity change, negative = growth inhibition: at the top concentration. (In ATP-based viability assays light output follows the ATP content of the culture.)
With `COc1ccc(Nc2nc(N3CCCCC3)nc3ccccc23)c(OC)c1`, the “activity change, negative = growth inhibition” value was -11.8%.

In the case of `CCN1CCN(c2cc(C)c3cc(NC(=S)NCCN(C)C)ccc3n2)CC1`, the “activity change, negative = growth inhibition” value was 1.08%.

As to `CCN(CC)CCCNC(=O)c1cc2c(-c3cccc(OC)c3)nn(C)c2s1`, the “activity change, negative = growth inhibition” value is -1.64%.

For `Cc1c(CN(C)C)c2c(n1C)C(=O)c1ccc(Br)cc1-2`, the “activity change, negative = growth inhibition” value is -0.638%.

With `CCOc1cc2[nH]c(=S)n(Cc3ccc(C(=O)NCCCN(CC)CC)cc3)c(=O)c2cc1OCC`, the “activity change, negative = growth inhibition” value is 0.443%.

As to `CCCCN(C)CCNC(=O)c1cc2cc3ccc(OC)cc3nc2o1`, the “activity change, negative = growth inhibition” value is 5.69%.

Regarding `CCCCN(C)CCNC(=O)c1cc2c(-c3cccc(OC)c3)nn(C)c2s1`, the “activity change, negative = growth inhibition” value is -21.9%.

Regarding `c1ccc(CNc2c3ccccc3nc3ccccc23)cc1`, the “activity change, negative = growth inhibition” value was -21%.

Take `CN1CCN(CC(=O)Nc2nc(-c3c[nH]c4ccccc34)cs2)CC1`: the “activity change, negative = growth inhibition” value is 0.076%.

Regarding `Nc1cccc2nc3ccccc3cc12`, the “activity change, negative = growth inhibition” value was -12.2%.

With `CN(C)CCCNc1ncnc2sc(-c3ccccc3)cc12`, the “activity change, negative = growth inhibition” value was -11.5%.

For `Cc1ccc(S(=O)(=O)N2CCOCC2)c(C)c1NS(C)(=O)=O`, the “activity change, negative = growth inhibition” value is 1.27%.

On to `COc1ccc(-c2cc3nc(NCCN4CCCC4)n(C)c(=O)c3s2)cc1OC`, for which the “activity change, negative = growth inhibition” value is 4.91%.

For the compound `COc1ccc(OC)c(Nc2nc(NCCO)c3ccccc3n2)c1`, the “activity change, negative = growth inhibition” value is 6.73%.

For the compound `CCCN(CCC)CCCNC(=O)c1cc2c(=O)[nH]c3ccccc3c2s1`, the “activity change, negative = growth inhibition” value was 0.356%.

`NC(=O)CN1CCN(CCN2C(=O)c3cccc4cccc(c34)C2=O)CC1`: the “activity change, negative = growth inhibition” value was 0.913%.

As for `Cc1ccsc1-c1cc2nc(NCCCN(C)C)n(C)c(=O)c2s1`, the “activity change, negative = growth inhibition” value was -2.29%.

Consider `CCOCCCNC(=S)Nc1ccc2nc(N3CCN(CC)CC3)cc(C)c2c1`, for which the “activity change, negative = growth inhibition” value is -7.04%.

Take `COc1ccc2c(c1)c1ncn(CCN3CCCC3)c(=O)c1n2C`: the “activity change, negative = growth inhibition” value was 2.26%.
